# Counter-ions that a name gives are not always drawn.
# Tested on: Klebsiella aerogenes DSM 30053
# Test: growth (OD595) fold change vs plate DMSO controls (fold change (ratio)); higher = more growth
# Conditions: incubation time: 27 h, anaerobic, 37 °C
# Summary of the method: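 Growth is expressed as the fold change relative to the median of the DMSO control wells on each plate. Cultures in mGAM were grown anaerobically in 96-well plates for 27 h at 37 °C, shaken, and read at 595 nm. Readings were blank-subtracted, corrected for compound background with 20 µM compound solutions in water, and converted to OD with a calibration factor of 5. Fold changes above 1.5 were set to NA, and each value is the mean of 2 biological replicates.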
row,SMILES,growth
1,CCOC(=O)C1=C(C)NC(C)=C(C(=O)OC)C1c1cccc([N+](=O)[O-])c1 (stereo unspecified) [Nitrendipine] (20 µM),1.02
2,CCCSS/C(CCO)=C(/C)N(C=O)Cc1cnc(C)nc1N [Prosultiamine] (20 µM),0.993
3,CC(C)NCC(O)c1ccc(NS(C)(=O)=O)cc1 (stereo unspecified) [Sotalol hydrochloride] (20 µM),1.2
4,NC(=O)OCC(O)COc1ccc(Cl)cc1 (stereo unspecified) [Chlorphensin carbamate] (20 µM),0.951
5,C[C@]12CC[C@H]3[C@@H](CCC4=CC(=O)CC[C@@]43C)[C@@H]1CC[C@@H]2C(=O)CO [Deoxycorticosterone] (20 µM),1.02
6,OC(CCCN1CCCCC1)(c1ccccc1)c1ccccc1 [Diphenidol hydrochloride] (20 µM),1.01
7,Cc1cccc(Nc2ccncc2S(=O)(=O)NC(=O)NC(C)C)c1 [Torsemide] (20 µM),1
8,CCN(CC)C(=O)Nc1ccc(OCC(O)CNC(C)(C)C)c(C(C)=O)c1 (stereo unspecified) [Celiprolol hydrochloride] (20 µM),0.953
9,CC(NCCC(c1ccccc1)c1ccccc1)c1ccccc1 (stereo unspecified) [Fendiline hydrochloride] (20 µM),0.98
10,Oc1c(I)cc(Cl)c2cccnc12 [Clioquinol] (20 µM),0.978
11,CCCCC1=NC2(CCCC2)C(=O)N1Cc1ccc(-c2ccccc2-c2nnn[nH]2)cc1 [Irbesartan] (20 µM),1.01
12,CCc1ccc(C(=O)C(C)CN2CCCCC2)cc1 (stereo unspecified) [Eperisone Hydrochloride] (20 µM),0.959
13,CCn1cc(C(=O)O)c(=O)c2cc(F)c(N3CCNC(C)C3)c(F)c21 (stereo unspecified) [Lomefloxacin hydrochloride] (20 µM),0.252
14,CC(C)OC(=O)C(C)(C)Oc1ccc(C(=O)c2ccc(Cl)cc2)cc1 [Fenofibrate] (20 µM),1.04
15,CN1CCCN=C1/C=C/c1cccc(O)c1 [Oxantel pamoate] (20 µM),1.03
16,CO/N=C(\C(=O)N[C@@H]1C(=O)N2C(C(=O)[O-])=C(C[n+]3cccc4c3CCC4)CS[C@H]12)c1csc(N)n1 [Cefpirome sulfate] (20 µM),0.0713
17,C[C@H]1C[C@H]2[C@@H]3CCC4=CC(=O)C=C[C@]4(C)[C@@]3(F)[C@@H](O)C[C@]2(C)[C@@]1(O)C(=O)CO [Betamethasone] (20 µM),1.13
18,Cc1cc(NS(=O)(=O)c2ccc(N)cc2)no1 [Sulfamethoxazole] (20 µM),1.06
19,Fc1ccc(C(c2ccc(F)cc2)N2CCN(C/C=C/c3ccccc3)CC2)cc1 [Flunarizine dihydrochloride] (20 µM),1.1
20,CN1CCN(CCCN2c3ccccc3Sc3ccc(S(=O)(=O)N(C)C)cc32)CC1 [Thioproperazine dimesylate] (20 µM),1.12
21,Cn1c(=O)c2nc[nH]c2n(C)c1=O [Theophylline monohydrate] (20 µM),1.04
22,COC(=O)C1=C(C)NC(C)=C(C(=O)OC)C1c1ccccc1[N+](=O)[O-] [Nifedipine] (20 µM),0.991
23,O=C(NCc1ncc(C(F)(F)F)cc1Cl)c1c(Cl)cccc1Cl (20 µM),1
24,CC(=O)Oc1ccccc1C(=O)Nc1ncc([N+](=O)[O-])s1 [Nitazoxanide] (20 µM),0.915
25,CC(=O)CCCCn1c(=O)c2c(ncn2C)n(C)c1=O [Pentoxifylline] (20 µM),1.06
26,CN(C)CCc1c[nH]c2ccc(Cn3cncn3)cc12 [Rizatriptan benzoate] (20 µM),1.02

# Source: the supplement of paper PMC12494721
